MRP resist rev = MRP-mediated drug resistance reversal. H69AR cells + 2 uM doxorubicin, CellTiter-Glo, 72 h. differential viability (reversal), % at 10 µM. 85,000 tested, 0.04% active;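 active = viability drop by adding the cancer drug above about 55%, with treated viability meeting a 40% cutoff, limit read from the data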;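 also: larger differential means the compound sensitizes cells more to doxorubicin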
MRP-1 activ = activators of MRP-1; 140,000 tested, 0.61% active; H69AR cells + doxorubicin, viability rescue, CellTiter-Glo; AID 799; viability increase, % at 10 µM;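 active = viability gain under doxorubicin at or above a set limit, the compound median plus 3 SD, cut at about 4.7% in these data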;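 also: MRP-1 overexpressing cells given doxorubicin 25 µM after compound pretreatment; 18-22 h compound pretreatment then 72 h with doxorubicin before readout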
Phagocyt inh = inhibitors of macrophage phagocytosis; J774A.1 macrophage IgG-bead phagocytosis, imaging; inhibition, % at 5 µM; 110,000 tested, 0.07% active; AID 1029;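 active = inhibition above the mean of the plate negative controls plus 5 SD, cut at about 13% in these data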;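 also: phagocytic index as fraction of beads internalized from green versus red external bead signal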
Of the large screens only hits and unclear results are named; the others gave an inactive call; [ ] = another dose, or the depositor's remark. Hits are enriched below; roughly 0.69% of the tested compounds scored in any of these assays.

CON(C)c1nc(NCC(C)C)nc(OCC#N)n1	none (no result: MRP resist rev)
O=C(CCN1C(=O)/C(=C/c2ccccc2)SC1=S)NNC(=O)c1cccnc1	MRP-1 activ 6.6 (no result: MRP resist rev, Phagocyt inh)
CCOc1ccc2nc(NC(=O)c3ccoc3C)sc2c1	none
CC(C)[C@@H]1NC(=O)c2cc([N+](=O)[O-])cc(F)c2NCCC[C@@H](C(N)=O)NC(=O)[C@H](CO)NC1=O	none (no result: MRP resist rev, Phagocyt inh)
COc1cc([N+](=O)[O-])ccc1NC(=O)CC(C)C	none (no result: MRP resist rev)
CCOC(=O)N1CCN(C(=O)C(=O)NNC(=O)COc2ccc(Cl)cc2)CC1	none (no result: MRP resist rev)
CCOc1ccc(/C=N/NC(=O)c2c(C)n(C)c3ccc(OC)cc23)cc1	none (no result: MRP resist rev, Phagocyt inh)
Nc1nc2n(n1)C(c1ccc(F)cc1)CC(c1ccc(F)cc1)N2 (configuration not stated)	none
CCOc1ccc(Cn2nnc(C(=O)NCCc3ccc(Cl)cc3)c2N)cc1	MRP-1 activ 5.1
C(=N\Nc1ccccc1)/c1ccc(N2CCOCC2)cc1	none (no result: MRP resist rev, Phagocyt inh)
C/C(Cn1cnc([N+](=O)[O-])n1)=N/NC(=O)COc1c(Cl)cc(Cl)cc1Cl	none (no result: MRP resist rev)
CC(=O)N1CCN=C1SCc1ccc(F)cc1	none
O=C(CCN1C(=O)/C(=C/c2ccc(F)cc2)SC1=S)NNC(=O)c1cccnc1	none (no result: MRP resist rev)
C=CCn1c(Cc2c[nH]c3ccccc23)nnc1SCC(=O)NCc1ccccc1	none (no result: Phagocyt inh)
CC(NC(=O)C12CC3CC(CC(C3)C1)C2)c1ccc2c(c1)OCCO2 (configuration not stated)	MRP-1 activ 6.9
Nc1c(C(=O)NCc2ccccc2)nnn1Cc1ccccc1	none
O=C(Oc1ccc([N+](=O)[O-])cc1)c1cncc(Br)c1	none (no result: MRP resist rev)
CCOc1ccc(Cn2nnc(C(=O)NCCc3ccccc3)c2N)cc1	MRP-1 activ 7.8
O=C(NC(C(=O)c1ccccc1)n1c(=O)cc[nH]c1=S)c1ccccc1 (configuration not stated)	none (no result: Phagocyt inh)
CC(C)(C)C1CCc2c(sc(NC(=O)c3cccs3)c2C(=O)N2CCCCC2)C1 (configuration not stated)	MRP-1 activ 5.0
COC(=O)N/N=C/c1ccc(-c2cc(Cl)cc(Cl)c2)o1	MRP-1 activ 8.5 (no result: MRP resist rev)
O=c1[nH]c(C2CCCN(S(=O)(=O)c3ccccc3)C2)nc2c1nnn2Cc1ccccc1 (configuration not stated)	MRP-1 activ 5.3
CC(Oc1ccc(Cl)cc1Cl)C(=O)NC1CCSC1=O (configuration not stated)	MRP-1 activ 12
Cc1occc1C(=O)NN=C1C2CC3CC(C2)CC1C3	none (no result: Phagocyt inh)
O=C(Nc1ccccc1Cl)c1ccccc1Cc1ccccc1	none (no result: MRP resist rev)
COc1ccc(CCNC(=O)CSCc2ccc(Cl)cc2)cc1OC	MRP-1 activ 5.0 (no result: MRP resist rev, Phagocyt inh)
CCC(C)(C)n1nnnc1C(c1cc2cc(C)ccc2[nH]c1=O)N1CCCc2ccccc21 (configuration not stated)	none
Cc1cccc(N(C(=O)CCC(=O)Nc2cccnc2)C(C(=O)NC2CCCC2)c2ccncc2)c1 (configuration not stated)	none (no result: Phagocyt inh)
CC(=O)NN1C(=O)/C(=C/c2ccc(C(C)C)cc2)SC1=S	MRP-1 activ 4.7 (no result: MRP resist rev)
Cc1ccc(Nc2nnc(SCC(=O)NCCN3C(=O)CSC3=O)s2)cc1C	none (no result: MRP resist rev)
CCCCc1ccc(-c2nc(-c3ccncc3)no2)cc1	none
C=CCc1c(C)nc(-c2ccccc2)nc1N/N=C/c1ccccc1	MRP-1 activ 8.5 (no result: MRP resist rev)
O=C(CS(=O)CC(=O)N(CC(=O)NC1CCCC1)c1ccc2c(c1)OCCO2)Nc1ccc(F)cc1 (configuration not stated)	none (no result: MRP resist rev, Phagocyt inh)
COc1ccc(-c2[nH]ncc2Oc2ccccc2OC)c(O)c1	none
Cc1ccc(C(=O)NCC(=O)NCC(=O)OCC(=O)c2cccs2)cc1	none (no result: MRP resist rev)
O=C(N/N=C/c1ccccc1[N+](=O)[O-])c1ccc(COc2ccccc2-c2ccccc2)cc1	MRP-1 activ 7.3 (no result: MRP resist rev)
CC(=O)N1CCN=C1SCc1ccccc1	none
CC(C)OP(=O)(OC(C)C)C(O)c1ccc2c(c1)OCO2 (configuration not stated)	none (no result: MRP resist rev)
Cc1cccc2c(C(=O)n3cccn3)cc(-c3ccccc3Cl)nc12	none (no result: MRP resist rev)
CCCn1c(=O)n(C)c(=O)c2c3oc(=O)c(NC(=O)c4ccc(F)cc4)cc3[nH]c21	none (no result: MRP-1 activ, Phagocyt inh)
Cc1ccc(/C=C2\SC(=S)N(CCC(=O)NNC(=O)c3cccnc3)C2=O)cc1	MRP-1 activ 8.7 (no result: MRP resist rev)
COCCN=c1scc(-c2cccs2)n1/N=C/c1ccc(O)c(O)c1O	none (no result: MRP resist rev)
COC(=O)/C=C/CSC1=N/C(=C/c2ccc(-n3cncn3)cc2)C(=O)N1	none (no result: MRP resist rev, Phagocyt inh)
O=C(NCC1c2ccccc2CCN1C(=O)CN1C(=O)c2ccccc2C1=O)C1CCCCC1 (configuration not stated)	none
CCOC(=O)N1CCN(c2nc(-c3ccco3)cc(C(F)(F)F)n2)CC1	none (no result: Phagocyt inh)
Cc1ccc(NC(=O)COC(=O)c2csc3c2CCC(C)C3)cc1S(=O)(=O)N1CCCCC1 (configuration not stated)	none (no result: MRP resist rev)
O=C1CC(C2CCCO2)C(=O)N1c1cccc(Cl)c1 (configuration not stated)	none
COc1ccc(CCN2C(=NC(=O)CCC(=O)O)SC3CS(=O)(=O)CC32)cc1 (configuration not stated)	none (no result: Phagocyt inh)
COc1cccc(C(=O)Oc2cc(-c3ccccc3)no2)c1	Phagocyt inh 165
Cc1ccc(Cl)cc1N1CCN(C(=O)Cc2ccc(-n3c(=O)[nH]c4ccsc4c3=O)cc2)CC1	MRP-1 activ 9.7 (no result: MRP resist rev)
S=c1[nH]nc(Cc2ccccc2)n1-c1cccc2ccccc12	none (no result: MRP resist rev)
O=c1[nH]c(C2CCCN(S(=O)(=O)c3ccccc3)C2)nc2c1nnn2Cc1ccccc1F (configuration not stated)	none (no result: Phagocyt inh)
Cc1ccc(OCCN2CCN(C(=O)CCC(=O)Nc3nnc(C)s3)CC2)cc1	MRP-1 activ 7.8 (no result: Phagocyt inh)
CC(OC1=CC(=O)CCC1)C(=O)c1ccccc1 (configuration not stated)	Phagocyt inh 187
C/C(=N\NC(=O)CCc1c[nH]c2ccccc12)c1cccc([N+](=O)[O-])c1	MRP-1 activ 7.9 (no result: MRP resist rev)
Cc1c(NC(=O)c2ccccc2NS(=O)(=O)c2ccc(Br)cc2)c(=O)n(-c2ccccc2)n1C	MRP-1 activ 5.3
Cc1ccc2nc(-c3ccc(Br)o3)oc(=O)c2c1	none
CC(OC(=O)CN1C(=O)NC(C)(C)C1=O)C(=O)c1ccccc1 (configuration not stated)	none
COc1ccccc1NS(=O)(=O)c1cc(NC(=O)c2ccc(Cl)nc2)ccc1Cl	none (no result: MRP resist rev)
O=C(CSc1nc2ccccc2s1)c1cc2ccccc2o1	none
c1ccc(Oc2cc(-n3cncn3)ncn2)cc1	none (no result: MRP resist rev)
COc1ccc(C2CC(c3ccccc3)=NN2C(=O)COC(=O)c2cccnc2Cl)cc1 (configuration not stated)	MRP-1 activ 5.4 (no result: MRP resist rev)
O=C(CCC(=O)OCC(=O)c1cccc([N+](=O)[O-])c1)Nc1ccccc1Cl	none (no result: MRP resist rev)
Cc1ccc(NC(=S)N2CCN(c3ncccn3)CC2)c(C)c1	none (no result: MRP resist rev)
O=C(CCN1C(=O)/C(=C/c2cccc(Br)c2)SC1=S)NNC(=O)c1cccnc1	none (no result: MRP resist rev, Phagocyt inh)
O=c1c2c3c(sc2n2cnnc2n1Cc1ccccc1)CN(Cc1ccccc1)CC3	MRP resist rev 64 (no result: MRP-1 activ)
O=S(=O)(CCOc1ccccc1)c1nc2ccccc2[nH]1	none
COc1cccc(NC(=O)c2oc3ccccc3c2NC(=O)c2ccc3c(c2)OCO3)c1	MRP-1 activ 5.0 (no result: Phagocyt inh)
Cc1ccc(CNC(=O)C(=O)NCC(c2ccco2)N2CCOCC2)cc1 (configuration not stated)	none (no result: MRP resist rev)

Screening data (PubChem)
